# The panel holds about 83,000 compounds, 20% with a hit somewhere; the sample as a whole holds those more often.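 Single-dose data. Exposure time 48 hours. Values below 10 considered active.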 Values without a mark were called inactive. Calls of active or inactive are those of the source.
# How the values were obtained:
# Assay in all cases: NCI-60 one-dose screen, 48 h (100 = growth as untreated, 0 = no growth, -100 = all killed)
# HCT-15 colon = details: 10 µM unless noted
# HT29 colon = details: 10 µM unless noted
# SNB-75 CNS = details: 10 µM unless noted
# SNB-19 CNS = details: 10 µM unless noted
# U251 CNS = details: 10 µM unless noted
# PC-3 prostate = details: 10 µM unless noted
# SK-MEL-5 melanoma = details: 10 µM unless noted
# UACC-62 melanoma = details: 10 µM unless noted
# SK-MEL-28 melanoma = details: 10 µM unless noted
# SK-MEL-2 melanoma = details: 10 µM unless noted
# EKVX NSCLC = details: 10 µM
# SN12C renal = details: 10 µM unless noted
# UO-31 renal = details: 10 µM unless noted
# TK-10 renal = details: 10 µM unless noted
# ACHN renal = details: 10 µM unless noted
# CCRF-CEM leukemia = details: 10 µM
# MOLT-4 leukemia = details: 10 µM unless noted
# CAKI-1 renal = details: 10 µM unless noted
# LOX IMVI melanoma = details: 10 µM unless noted
# A498 renal = details: 10 µM unless noted
Compound,growth (HCT-15 colon),growth (HT29 colon),growth (SNB-75 CNS),growth (SNB-19 CNS),growth (U251 CNS),growth (PC-3 prostate),growth (SK-MEL-5 melanoma),growth (UACC-62 melanoma),growth (SK-MEL-28 melanoma),growth (SK-MEL-2 melanoma),growth (EKVX NSCLC),growth (SN12C renal),growth (UO-31 renal),growth (TK-10 renal),growth (ACHN renal),growth (CCRF-CEM leukemia),growth (MOLT-4 leukemia),growth (CAKI-1 renal),growth (LOX IMVI melanoma),growth (A498 renal)
CC(=N\N=C(N)N)/C(=N/N=C(N)N)c1ccccc1,103%,42.7%,88.4%,68%,80.7%,75.2%,102%,103%,110%,84.6%,68.6%,107%,82.9%,91.1%,106%,32.2%,48.9%,,,
Brc1c(-c2ccncc2)nc2n1CCS2,105%,87%,101%,103%,91.3%,84.5%,103%,84.4%,93.5%,92.7%,110%,91.7%,94.5%,97.5%,87.7%,-8.76% (active),87.3%,90.2%,,
O=Nc1c(-c2c(O)[nH]c3cc(Br)ccc23)[nH]c2ccccc12,1.93% (active),0.864% (active),-13.3% (active),15.1%,29.4%,-2.93% (active),,38.9%,-100% (active),-66.5% (active),29.8%,16.7%,-28.9% (active),-10.5% (active),0.906% (active),-6.73% (active),-68.9% (active),2.36% (active),8.85% (active),-82% (active)
CC(=O)O.[In],109%,105%,90.6%,109%,98.8%,99.7%,95.2%,102%,112%,98.4%,,109%,88.4%,100%,104%,85.4%,99.9%,,,112%
CC(C)(C)c1cc(C[P+](c2ccc(Cl)cc2)(c2ccc(Cl)cc2)c2ccc(Cl)cc2)cc(C(C)(C)C)c1O,99.1%,56.9%,87.2%,98%,85.4%,70%,85.8%,81.6%,88%,76.2%,,91.6%,64.4%,105%,98.7%,,35.7%,84.2%,,
CCS(=O)(=O)OCCO[C@H]1Cc2cc3ccc(=O)oc3cc2OC1(C)C,109%,101%,101%,105%,96.7%,101%,,102%,116%,96.8%,107%,107%,86.9%,102%,107%,115%,107%,95%,109%,102%
CCCCCCCCCC[N+](C)(C)N,101%,85.4%,78.9%,87.2%,91.8%,62.4%,96.7%,106%,110%,105%,,103%,90.3%,74.4%,105%,,80.5%,78.4%,,
CC1CCCCC[N+]12CCCC2 (configuration not stated),95.6%,107%,95%,106%,85.3%,93.4%,99.5%,103%,109%,101%,,101%,88.8%,100%,101%,,99.2%,98.7%,,109%
O=C1c2cc([N+](=O)[O-])ccc2-c2cc(Cl)c(NC(=O)C(F)(F)F)cc21,95.4%,108%,91.1%,106%,110%,94.8%,100%,101%,106%,97.1%,73.3%,112%,93.2%,129%,99.5%,96.6%,94%,97.2%,,101%
COc1ccc(-c2nnc(SCC(=O)Nc3ccc(C(=O)/C=C/c4cc(OC)c(OC)c(OC)c4)cc3)n2-c2ccccc2)cc1OC,8.91% [100 µM] (active),3.6% [100 µM] (active),-22% [100 µM] (active),-19.9% [100 µM] (active),-96.9% [100 µM] (active),10.9% [100 µM],-14.6% [100 µM] (active),-42.9% [100 µM] (active),18.3% [100 µM],-26.1% [100 µM] (active),,31.8% [100 µM],67.5% [100 µM],-42.5% [100 µM] (active),1.79% [100 µM] (active),,44.5% [100 µM],1.67% [100 µM] (active),,-69.7% [100 µM] (active)
CCCCCCCCCCCC(=O)OC(C)C(=O)Nc1ccccc1 (configuration not stated),97%,99.7%,71.9%,95.1%,97.7%,90.3%,118%,100%,108%,97.6%,,93%,78.2%,94.9%,87.6%,,96.1%,91.2%,,103%
O=C(N/N=C/c1cc(Cl)ccc1O)C(=O)N/N=C/c1cc(Cl)ccc1O,44.7%,45.4%,71.9%,82.6%,50%,56.1%,,64.7%,93.2%,109%,69.2%,79.5%,48.2%,76.3%,53.4%,39.7%,55.9%,37.2%,47.9%,81.3%
COc1ccc(-c2nc(Nc3nc4ccccc4[nH]3)nc(N)c2C#N)cc1,101%,96%,84.9%,98.1%,110%,88.1%,,89.3%,114%,97.6%,92.4%,90.8%,72.9%,95.9%,96.6%,95.4%,95%,93.3%,93.9%,119%
N=C(c1ccccc1)N(Cc1ccccc1)Cc1ccccc1,74.8%,53.4%,97.7%,99.8%,96.7%,81.5%,104%,87.3%,98.8%,85.4%,,98.8%,72.6%,106%,93.7%,,86.3%,89.8%,,96%
CCC(C)C1NC(=O)C(CCCCN)NC(=O)C(CCCCN)NC(=O)C(CC(C)C)NC(=O)C(CCCCN)NC(=O)C(C(C)CC)NC(=O)C(C(C)C)NC(=O)C(C(C)CC)NC(=O)C(CCCCN)NC(=O)C(CCCCN)NC(=O)C(C)NC(=O)C(CCCCN)NC(=O)C(CC(C)C)NC1=O (configuration not stated),35.4%,5.52% (active),36.9%,20.9%,6.7% (active),6.52% (active),,22.1%,48.2%,28.6%,13.5%,12.3%,14.6%,19.5%,3.79% (active),22%,22.2%,6.74% (active),50.5%,21.8%
CCCCCCCCCCC(C[N+](C)(C)C/C=C/c1ccccc1)C(O)c1ccccc1 (configuration not stated),79.1%,-79.8% (active),5.59% (active),35.8%,-93.9% (active),-29.9% (active),30.6%,17.4%,21.2%,-52.7% (active),,15.8%,74.1%,-2.74% (active),72.2%,,-24.4% (active),87.5%,,59%
COc1ccc(Cn2cc3c(c2)-c2oncc2CC3)cc1OC,16.3%,7.91% (active),0.447% (active),42%,18.9%,25.5%,,40.6%,50.3%,43%,43.7%,38.9%,44.1%,65.2%,44.3%,14.9%,31%,21.9%,37.3%,21.4%

# From PubChem BioAssay (NCI)
